An excerpt weighted towards active compounds, which were near 1.7% of everything screened.
GLP-1R inv ag: acts as inverse agonist at human GLP-1 receptor. P43220. HEK293 GLP-1R CRE-luciferase, luminescence, 24 h; GLP-1R form is constitutively active. Potency, µM (titrated, usually from 38.3 µM), for inactives: at the top dose activity change, negative = inhibition, hits mostly inhibitors. actives 1.6% (n = 410,000); note: % is set by controls: 0 for no effect and ±100 for the full control effect; nearly all actives have a fitted effect of over 55% in size
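Seeding at 200 cells/uL, 12 h culture, 24 hr compound treatment, then luciferase reagent and a luminescence read; cells are HEK293 stably expressing a constitutively active GLP-1R plus cAMP-responsive luciferase.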
GLP1R ag: agonists of human GLP-1 receptor; P43220; HEK293 GLP-1R CRE-luciferase, luminescence, 4-6 h; cells express a hypersensitive GLP-1R form; Potency, µM (highest dose often 45.6 µM), for the others: at the highest dose activation, most hits filed as activators; actives 0.007% (n = 380,000); note: % of control where 0% means no effect
PTHR1 agonist: PTHR1 (human) receptor agonism; HEK293 GP2 PTHR1 cells, GloSensor cAMP luminescence, 1 h; Potency, µM (highest dose often 115 µM), inactives show at the top dose activation, actives largely listed as activators; actives 0.075% (n = 410,000); AID 743266; note: nearly all actives have a fitted effect of over 55% in size
Target sequence (Q03431 whole entry, looked up): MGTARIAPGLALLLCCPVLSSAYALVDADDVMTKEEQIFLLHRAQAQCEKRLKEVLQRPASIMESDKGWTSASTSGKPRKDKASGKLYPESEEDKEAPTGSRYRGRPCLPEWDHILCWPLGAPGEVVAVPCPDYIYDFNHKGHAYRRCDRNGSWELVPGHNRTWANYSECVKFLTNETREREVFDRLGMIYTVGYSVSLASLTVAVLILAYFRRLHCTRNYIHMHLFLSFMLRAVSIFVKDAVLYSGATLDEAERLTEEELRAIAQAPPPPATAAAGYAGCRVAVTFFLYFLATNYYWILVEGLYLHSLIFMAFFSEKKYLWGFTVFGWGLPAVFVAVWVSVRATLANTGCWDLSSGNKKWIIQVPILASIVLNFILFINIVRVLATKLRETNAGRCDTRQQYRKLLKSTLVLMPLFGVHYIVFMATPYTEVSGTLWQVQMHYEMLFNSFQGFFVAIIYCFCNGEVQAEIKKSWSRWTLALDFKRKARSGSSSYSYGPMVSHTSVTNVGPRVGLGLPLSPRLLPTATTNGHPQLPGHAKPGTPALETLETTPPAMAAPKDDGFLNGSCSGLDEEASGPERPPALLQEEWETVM
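HEK-293-derived GP2 cells expressing PTHR1 and a GloSensor cAMP reporter, 3,000/well, plated overnight, given luciferin plus IBMX (each 0.5 mM as added) for 1 h at 37 °C, then compound for 1 h at 37 °C. Luminescence was read after 15 min at room temperature.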
GLP1R cytotox: cytotoxicity in counter-screen for GLP-1R inverse agonists | HEK293 cAMP-luciferase reporter cells, luminescence, 24 h | Potency, µM (series often up to 38.3 µM), for the others: top-dose activity change, negative = inhibition, most hits filed as inhibitors | actives 0.13% (n = 410,000) | AID 624418;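 note: loss of luciferase light is scored as toxicity; % is set by controls: 0 for no effect and ±100 for the full control effect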
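Here, cytotoxicity is scored as loss of luminescence. The MLSMR collection was tested on cells seeded in medium containing 10% Nu serum, with a 24 hr compound exposure preceded by 12 hours of culture.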
An asterisk follows results filed as active; i = inactive; ? = inconclusive; / = no result given; [ ] = another dose, or the depositor's remark. Calls come from the whole dose curve; as a rule, active = well fitted curve in the direction sought with a large enough effect; inconclusive = small, poorly fitted or top-dose-only effect, or another doubt; inactive = no such curve, though single readings can be large; an effect the other way counts as inactive or inconclusive. Potency is the fitted concentration of half-maximal effect.

SMILES	GLP-1R inv ag	GLP1R ag	PTHR1 agonist	GLP1R cytotox
O=C(CCS(=O)(=O)c1cc(Br)cc2c1N(C(=O)C1CC1)CC2)Nc1ccc(F)cc1	16.0%	/	-23.8%	0.2%
Cc1ccc(NC(=O)C(=O)NCC(c2ccc3c(c2)OCO3)N2CCOCC2)cc1C (stereo not given)	7.1%	/	0.9%	-1.0%
Cc1ccc(S(=O)(=O)c2nnn3c2nc(NCc2ccc4c(c2)OCO4)c2sccc23)cc1C	32.4%	/	-14.1%	7.9%
Cc1ccc(Nc2nc(C(=O)N3CCC(C(=O)NCc4ccccc4)CC3)cs2)cc1	?	14.1%	-31.7%	3.4%
COc1cc(OC)cc(C(=O)Nc2ccc3nc(N4CCCCC4)cc(C)c3c2)c1	11.2µM*	/	4.7%	-18.9%
COc1ccc(-c2nc3ccc(NS(=O)(=O)c4ccc(Cl)cc4)cc3o2)cc1	?	/	-27.0%	23.7%
Cc1ccc(S(=O)(=O)N2CCN(C(=O)CSc3ncc(C(F)(F)F)cc3Cl)CC2)cc1	10µM*	-16.4%	-17.7%[57.5 µM]	3.9%
COc1ccc(NC(=O)/C(Cl)=C(/Cl)S(=O)Cc2ccccc2)cn1 (stereo not given)	-7.3%	-23.9%	i	2.82µM*
Cc1ccnc(NC(=O)c2ccc(S(=O)(=O)N3CCCCCC3)cc2)c1	11.2µM*	7.2%	-22.1%	7.3%
COc1cccc(CN(C)C(=O)c2ccccc2Sc2ccccc2C#N)c1OC	8.91µM*	12.3%	-13.0%	-11.3%
O=S(Cc1cc(Oc2ccccc2)nc(-c2ccccc2)n1)c1ccccc1 (stereo not given)	10µM*	12.4%	-8.2%	13.3%
COC(=O)c1scc(-c2ccc(C)cc2)c1S(=O)(=O)Nc1cccc(Cl)c1C	10µM*	/	i	0.2%
COc1ccc(NC(=O)C(NC(=O)Cc2cccs2)c2ccc(OC)cc2)cc1 (stereo not given)	1.7%	/	-1.1%	-8.2%
Fc1ccc(C2c3[nH]c4ccccc4c3CCN2Cc2cccn2-c2ncccn2)cc1 (stereo not given)	11.2µM*	3.3%	-17.1%	-22.1%
CCOC(=O)c1cc(-c2ccccc2C)nn1CC1CC(c2ccc(OC)cc2)=NO1 (stereo not given)	11.2µM*	25.6%	i	1.7%
CN(C)CCN(C(=O)c1ccc2ccccc2c1)c1nc2cc3c(cc2s1)OCCO3	?	2.2%	-8.5%	-6.5%
CC(C)Oc1ccc(C(CCN)C2CCCCC2)cc1 (stereo not given)	10µM*	-1.0%	-9.4%	?
Cc1ccc(C(=O)Nc2nc3n(n2)C(c2ccc(F)cc2)C=C(c2ccccc2)N3)cc1 (stereo not given)	-27.5%	/	-24.9%	330.4%
CC1C(=O)C(C)C(c2ccc(Br)cc2)NC1c1ccc(Br)cc1 (stereo not given)	-18.4%	-1.6%	-35.7%	-13.9%
CC1(C)C([N+](=O)[O-])C(c2ccc(F)cc2)NC(c2ccc(F)cc2)C1[N+](=O)[O-] (stereo not given)	10µM*	-1.5%	-7.2%	25.3%
COc1cc(NC(=O)CN2CCN(CC(=O)Nc3ccc(F)cc3)CC2)cc(OC)c1	-8.8%	/	i	-0.1%
S=c1[nH]nc(C2CCCCC2)n1/N=C/c1ccncc1	1.78µM*	-2.0%	-17.2%	5.2%
CCN(CC)S(=O)(=O)c1cccc(NC(=O)Nc2cccc(C(F)(F)F)c2)c1	7.94µM*	-9.4%	i	?
O=c1c2[nH]c3ccccc3c2nc(SCc2cccc(F)c2)n1-c1ccccc1	-0.1%	/	i	-2.4%
CC(C)N(Cc1nc(-c2ccccc2)no1)C(=O)C(Cl)(Cl)Cl	11.2µM*	10.6%	-35.8%	4.9%
SMILES	GLP-1R inv ag	GLP1R ag	PTHR1 agonist	GLP1R cytotox
OC[C@H]1O[C@@H](n2cnc3c2NC=NC[C@H]3O)C[C@@H]1O	/	-4.2%	/	/
N=c1n(CCN2CCCCC2)c2ccccc2n1CC(=O)c1ccc(Cl)c(Cl)c1	5.62µM*	11.3%	-5.2%	?
CC(C)(C)C(=O)NC(Nc1cccc2cccnc12)C(Cl)(Cl)Cl (stereo not given)	5.01µM*	-9.3%	i	48.4%
CCOc1cc(/C=C2\CN(CC)C/C(=C\c3ccc(O)c(OCC)c3)C2=O)ccc1O	10µM*	-4.9%	-20.6%	-0.7%
Cc1cccc(N(C)S(=O)(=O)c2ccc(-c3cc(C)no3)s2)c1	1µM*	9.5%	-24.3%	-10.5%
COc1ccccc1N1CCN(C(=O)c2ccc(COc3cccc4c3OC(C)(C)C4)cc2)CC1	7.08µM*	-19.6%	-40.1%	10.1%
CC1CCN(c2nn3c(=O)c(C(=O)NCCc4ccccc4)cnc3s2)CC1	-7.4%	/	-20.3%	-2.8%
O=C(c1ccccc1)N1CCCCC1	-3.1%	4.8%	i	6.3%
COC(=O)c1sc(N2C(=O)c3oc4ccc(C)cc4c(=O)c3C2c2ccc(O)c(OC)c2)nc1C (stereo not given)	13.8%	/	?	-2.8%
Cc1ccc(CNC(=O)c2cccc(-n3cnc4cccnc43)c2)cc1	33.0%	/	-59.2%	-10.9%
CC1C(=O)C(C)C(c2cc(Br)ccc2O)NC1c1cc(Br)ccc1O (stereo not given)	5.01µM*	6.8%	-3.5%	?
Cc1c(Cl)cccc1NC(=O)N1CCCN(c2nc(-c3ccccc3)ns2)CC1	5.01µM*	5.6%	-20.9%	-4.6%
CC(C)(C)c1ccc(OCCn2cc(C(=O)c3ccco3)c3ccccc32)cc1	7.94µM*	/	3.5%	-21.2%
O=C(N/N=C/c1cccc(Oc2ccccc2)c1)c1cccc(Br)c1	8.91µM*	-4.6%	-22.6%[57.5 µM]	-35.4%
O=C(Nc1cc(C(F)(F)F)ccc1Cl)C(Sc1ccccn1)c1ccccc1 (stereo not given)	8.91µM*	-6.2%	-10.8%	10.6%
O=C(CC1NCCNC1=O)Nc1ccccc1F (stereo not given)	16.7%	-0.8%	-23.3%	3.6%
COc1ccc(C(=O)Nc2ccc(OCC(F)(F)C(F)F)c(C(F)(F)F)c2)cc1OC	3.98µM*	1.6%	-92.3%	-23.9%
Cc1ccc(-c2nnc(SCC(=O)Nc3ccccc3F)o2)cc1	2.24µM*	-2.1%	-90.8%	-8.3%
Fc1ccc(COc2ccc(Br)cc2CNCc2ccncc2)cc1	?	5.2%	-9.9%[57.5 µM]	1.6%
COC(=O)c1sc(-c2ccccc2)cc1NC(=O)Nc1ccc(F)cc1	?	/	-24.9%	2.2%
O=C(NCc1ccccc1F)C12CC3CC(CC(C3)C1)C2	-16.0%	6.4%	i	7.4%
CN1CC[C@H](c2c(O)cc(O)c3c(=O)cc(-c4ccccc4Cl)oc23)[C@@H](O)C1	/	-10.7%	/	/

Assay outcomes as filed in PubChem BioAssay.
